Measured values reported in PubChem BioAssay (NCI).
Compounds without any hit were thinned out: in the full panel of roughly 79,000, 15% have a hit. Values without a mark were called inactive. Calls of active or inactive are those of the source. Cut-off read from the data, not from the text of the source: active = growth inhibition above about 70%; inactive = the rest.

What was measured:
[1] = NCI Yeast Anticancer Drug Screen. Data for the rad50 strain (AID 155);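 note: 0% = growth of vehicle-only cultures of the same strain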; conditions: S. cerevisiae rad50 strain growth inhibition; at 50.0 µM; active compounds read high
In short: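 Vehicle-treated cultures provide the reference for the growth inhibition reported for compound-exposed, repair-deficient yeast.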

[2] = NCI Yeast Anticancer Drug Screen. Data for the mec2-1 strain (AID 157); conditions: S. cerevisiae mec2-1 strain, at 50.0 µM, active compounds read high
In short: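 Using mec2-1 yeast: add compound, measure growth, express inhibition versus vehicle-treated cultures.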

[3] = NCI Yeast Anticancer Drug Screen. Data for the sgs1 mgt1 strain (AID 161);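 note: 0% = growth of cultures given vehicle only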; conditions: S. cerevisiae sgs1 mgt1 strain, at 50.0 µM, active compounds read high
In short: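 Percent growth inhibition was derived by comparing compound-exposed mutant yeast with vehicle-exposed cultures. The strain carries alterations in DNA damage repair.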

[4] = NCI Yeast Anticancer Drug Screen. Data for the cln2 rad14 strain (AID 165);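 note: 0% = growth equal to vehicle treated cultures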; conditions: S. cerevisiae cln2 rad14 strain, at 50.0 µM, active compounds read high
In short: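 Yeast strain cln2 rad14, bearing defects in cell cycle control and DNA repair, serves as the test system; values reflect growth inhibition compared with vehicle.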

[5] = NCI Yeast Anticancer Drug Screen. Data for the bub3 strain (AID 167); conditions: S. cerevisiae bub3 mutant strain, at 50.0 µM, active compounds read high
In short: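 Mutant yeast screening strain plus compound; vehicle-treated cultures serve as the 0% inhibition reference.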

[6] = NCI Yeast Anticancer Drug Screen. Data for the mlh1 rad18 strain (AID 175); conditions: S. cerevisiae mlh1 rad18 strain growth inhibition; at 50.0 µM; active compounds read high
In short: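 Steps: expose repair-defective yeast to compound; measure growth; express inhibition against vehicle-treated controls.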

Compound | growth inhibition [1] | growth inhibition [2] | growth inhibition [3] | growth inhibition [4] | growth inhibition [5] | growth inhibition [6]
CN(C)c1ccc(/C=C2/CC(=O)N(c3ccccc3)C2=O)cc1 | 16.3% | 1.15% | 25.1% | -35.3% | -0.9% | 15.6%
Cc1cc2c(cc1C)[n+](=O)c(C(=O)CC(=O)C(=O)Nc1ccccc1C)c(C)n2[O-] | 37% | 46.5% | 3.8% | 30.4% | 47.3% | 9.3%
CN1C(=O)CC(c2cccc(C3CC(=O)N(C)C3=O)n2)C1=O (stereo unspecified) | -18.6% | -23.7% | -17.6% | -5.8% | -11.7% | -13.7%
[N-]=[N+]=C(C(=O)OCC#CCOC(=O)C(=[N+]=[N-])S(=O)(=O)c1ccccc1)S(=O)(=O)c1ccccc1 | -8.95% | -20.6% | 12.8% | -31.6% | -8.95% | -17.1%
Nc1ccc(C(=O)Nc2nccs2)cc1 | 8.4% | 12.6% | 6.8% | -19.8% | 14.6% | 4.75%
CC(C)CCCC(C)C1CCC2C3CCC(O)C(C)(CCCO)C3CCC12C (stereo unspecified) | 2% | -3.85% | 11.9% | 32.1% | 15.3% | 13.7%
COC(CCCl)c1ccccc1 (stereo unspecified) | 1.2% | -21.2% | -9.8% | 8.25% | -12.7% | 6.9%
CC(C)C(N=Cc1ccccc1O)C(=O)O (stereo unspecified) | -8.35% | -21.9% | -10.2% | -5.75% | -47.9% | -4.3%
CC(O)C(C)[N+](=O)[O-] (stereo unspecified) | 9.4% | 0.5% | -2.8% | 11.6% | 5.7% | -1.05%
CC(C)C(=O)Nc1nc2c(ncn2C2OC(CO)C(O)C2O)c(=O)[nH]1 (stereo unspecified) | 5.9% | -23.6% | -22.3% | 8.15% | -5.75% | -4.15%
CCOC(=O)CN=NNc1ccc([N+](=O)[O-])cc1 | 10.3% | 8.85% | -3.5% | -42.2% | 21.1% | 7.7%
Cc1nc2c(cnn2C)c(=O)n1-c1ccccc1Cl | 21.4% | 17.2% | 11.8% | 41% | 29.9% | 17.3%
CC12C=CC(=O)C=C1CCC1C2C(O)CC2(C)/C(=C\CO)CCC12 (stereo unspecified) | -4.05% | -1.75% | 6.55% | -15.8% | 60.2% | -3.35%
CC(=O)ON1CCC=NC1 | 19.7% | 10.3% | -20.4% | 8.05% | 3.95% | -6.75%
Nc1[nH]c(=O)nc2c1cnn2Cc1ccccc1 | -0.75% | -10.1% | -14.2% | -12.2% | -2.7% | -3.8%
CCCCCCC(=O)C/C(CCC(=O)N(Cc1ccccc1)Cc1ccccc1)=N\NC(N)=O | -6.65% | 2.75% | -14.8% | 3.75% | -6.65% | -20.8%
NC1CC(=O)N(Cc2ccccc2)C1=O (stereo unspecified) | 5.75% | -7.9% | -9.8% | -11.6% | -0.25% | 2.4%
CCCCCCCCCCCCc1ccc(CS)cc1 | 40.9% | 36.3% | 54% | -1.7% | 51.3% | 32.6%
c1ccc(NCc2nc3ccccc3[nH]2)cc1 | -1.6% | -7.55% | -10.4% | 24.3% | 7.6% | 1.15%
O=c1c(SCc2ccccc2Cl)c(SCc2ccccc2Cl)cnn1-c1ccccc1 | 10.7% | -3.05% | 12.6% | 23.4% | 7.15% | 1.45%
CC(=O)Nc1ccc(S(=O)(=O)Oc2noc3ccccc23)cc1 | 9.8% | 3.45% | 16.2% | 11.1% | 18.1% | 23.1%

Compound | growth inhibition [1] | growth inhibition [2] | growth inhibition [3] | growth inhibition [4] | growth inhibition [5] | growth inhibition [6]
COC(=O)/C(=N\NC(N)=O)C(C(=O)C=C(C)C)C(=O)C(=O)Nc1ccc(Cl)c(Cl)c1 (stereo unspecified) | -9% | -40.6% | -34.6% | 12.2% | -17% | -27.6%
CC(C)=CC(=O)OC1C2C(CC(C)C3C(O)CC(=O)C13C)OC(=O)C2C (stereo unspecified) | -0.3% | -44.3% | -0.2% | 17.8% | -27.9% | -16.9%
O=C(NNC(=O)c1ccc([N+](=O)[O-])cc1)c1ccccc1 | -5.85% | 13.1% | 15.9% | -30.1% | -13.4% | -16.1%
COc1ccc(Cc2nc3c([nH]2)c(=O)n(C)c(=O)n3C)cc1 | -0.05% | -14.1% | 0.05% | -50.8% | 1.2% | 1.2%
NC(Cc1cccc([N+](=O)[O-])c1)C(=O)O (stereo unspecified) | -57.8% | -29.5% | -35.2% | -48.3% | 13.3% | -3.8%
CC(C)(C)C1=NNC(c2ccccc2)C1 (stereo unspecified) | 5.25% | -3.75% | -14.7% | 5.5% | -1.25% | 12.6%
CC(=O)Nc1nc2c(s1)CCc1ccccc1-2 | 49.4% | 13.8% | 12.8% | 5.6% | 10.1% | 15.2%
CC(=O)OCC1OC(n2c3c(cc(C#N)c2=S)CCCCC3)C(OC(C)=O)C(OC(C)=O)C1OC(C)=O (stereo unspecified) | 27.1% | -1.7% | 3.1% | -32.9% | -0.8% | -7.1%
COc1ccc(CCNc2ncc([N+](=O)[O-])cc2N)cc1OC | 5.15% | -8.75% | -10.8% | -20.9% | 6.25% | 2.75%
N#Cc1ccccc1CC(O)(c1ccccc1)c1ccccc1 | 36.5% | -5.85% | -7.75% | 13.7% | -10.2% | 9.8%
O=C(O)C(SSC(C(=O)O)(c1ccccc1)c1ccccc1)(c1ccccc1)c1ccccc1 | 71.8% (active) | 21.5% | 54.6% | 36% | 12% | 38%
CCCCCCCCCCOC(=O)Nc1cccc(O)c1 | 29.8% | 92.8% (active) | 95.4% (active) | 18.9% | 96.9% (active) | 86.5% (active)
CC(=O)c1ccc2c(ccc3ccccc32)c1O | -16.5% | -11.6% | -3.65% | -8.8% | -2.45% | 0.7%
O=c1[nH]c(=O)n(C2OC(CO)C(O)C2O)cc1OCc1ccccc1 (stereo unspecified) | -31.8% | -19.8% | -22.8% | 4.75% | -6.6% | -31.5%
CCCCNC(=S)C(=S)NCCCC | 10.7% | -0.3% | 0.05% | 26.9% | 17.4% | -11.2%
O=C(O)C(=O)/C=C(\O)c1ccc(Br)cc1 | 32.3% | 11.8% | 3.7% | -12.1% | 36.4% | 30.1%
O=C(O)CCCC1CCC2NC(=O)NC2C1 (stereo unspecified) | 1.55% | 5.15% | -5.45% | 6.4% | 16.5% | -6%
CCCCC(O)c1ccc[n+]([O-])c1 (stereo unspecified) | 4.3% | -21% | 0.6% | 2.95% | -3.4% | 3.95%
O=P(c1ccccc1)(c1ccccc1)C(O)c1cccs1 (stereo unspecified) | 12.8% | 2% | 17.6% | 15.5% | 24.9% | 18.8%
COC1C2CCC1C(N=O)C2Br (stereo unspecified) | -23.2% | 3.75% | -3.1% | -44.9% | 0.65% | -14.7%
